Common to all, as to settings: Compound Concentration (nM):1000
Assay [1] concerns BRSK2.
Assay [2] deals with BTK.
For assay [3], the system named is BUB1.
Assay [4] has as its system T1, CAMK1B.
T1 construct: gene PNCK

Assay [5] has as its system CAMK1D.
The subject of assay [6] is CAMK1G.
The test system of assay [7] is CAMK1.
Assay [8] concerns CAMK2A.
Assay [9] concerns CAMK2B.
Assay [10] concerns CAMK2D.
The subject of assay [11] is CAMK2G.
In assay [12] the test system is CAMK4.
Assay [13] relates to CAMKK1.
Assay [14] has as its system CAMKK2.
Assay [15] has as its system CASK.
Assay [16] has as its system T2, CDC2L1.
T2 construct: gene CDK11B

Assay [17] has as its system CDC2L2.
For assay [18], the system named is T3, CDC2L5.
T3 construct: gene CDK13

Assay [19] concerns T4, CDK11.
T4 construct: gene CDK19

The test system of assay [20] is CDK2.
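Also: KINOMEscan scanMAX binding as percent activity remaining versus control; lower means stronger binding.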

For the molecule `CC1=C(C(=O)Nc2ccc3[nH]ncc3c2)C(c2ccc3ccccc3c2)CC(=O)N1` (stereo not shown) [GSK270822A], the “Percent Control” value was 73% in assay [1]; 13% in [2]; 60% in assay [3]; 67% in assay [4]; 97% in assay [5]; 91% in assay [6]. The “Percent Control” value was 83% in [7]; 87% in assay [8]; 87% in [9]; 79% in [10]; 79% in [11]; 100% in assay [12]. In addition, the “Percent Control” value in assay [13] was 70%; in [14], 69%; in [15], 86%; in assay [16], 100%; in assay [17] it was 90%; in [18], 85%. Besides, the results for the “Percent Control” value in [19] and in [20] were 90% and 100%, respectively.
With `COc1ccc2cc(-c3c(-c4ccncc4)nc(-c4ccc(S(C)(=O)=O)cc4C)n3C)ccc2c1` [SB-633825], the “Percent Control” value is 73% in [1]; 45% in [2]; 33% in assay [3]; 53% in [4]; 96% in assay [5]; 83% in assay [6]. Further, the “Percent Control” value in assay [7] is 93%; in [8], 87%; in assay [9], 97%; in assay [10] it was 77%; in assay [11] it was 76%; in [12] it was 87%. In addition, the “Percent Control” value was 77% in assay [13]; 73% in assay [14]; 84% in assay [15]; 92% in [16]; 96% in [17]; 91% in assay [18]. For the same molecule, the “Percent Control” value in assay [19] is 100%; in assay [20] it was 79%.
In the case of `CC1=C(C(=O)Nc2ccc3[nH]ncc3c2)C(c2ccc(Cl)c(Cl)c2)CC(=O)N1` (stereo not shown) [GSK299115A], the “Percent Control” value in [1] is 98%; in [2] it was 26%; in assay [3] it was 73%; in assay [4], 81%; in assay [5], 90%; in assay [6], 100%. Also, the “Percent Control” value in assay [7] is 87%; in [8] it was 80%; in assay [9], 88%; in assay [10], 96%; in assay [11], 95%; in assay [12] it was 100%. For the same molecule, the “Percent Control” value is 95% in [13]; 85% in [14]; 96% in assay [15]; 100% in assay [16]; 96% in assay [17]; 77% in assay [18]. For the same molecule, the “Percent Control” value in assay [19] is listed as 91%; in assay [20] it was 100%.
For `Cl.O=S1CCN(Cc2ccc(-c3ccc4ncnc(Nc5ccc(OCc6ccccc6)c(F)c5)c4c3)o2)CC1` [GW576924A], the “Percent Control” value in assay [1] is 85%; in assay [2], 100%; in [3] it was 100%; in assay [4] it was 100%; in assay [5], 100%; in assay [6], 100%. In addition, the “Percent Control” value in assay [7], in assay [8], in assay [9], in assay [10], in assay [11] and in assay [12] was 100% in each case. In addition, the “Percent Control” value in assay [13], in assay [14], in assay [15], in assay [16], in assay [17] and in assay [18] was 100% in each case. Also, the “Percent Control” value in [19] and in assay [20] was 100% each time.
For `COc1cc(C)c(N(C)C(=O)CN(C)C)cc1Nc1nc(Nc2cccc(F)c2C(N)=O)c2cc[nH]c2n1` [GSK2219385], the “Percent Control” value in assay [1] was 93%; in assay [2] it was 100%; in [3], 90%; in assay [4] it was 85%; in [5], 87%; in [6], 95%. Moreover, the “Percent Control” value was 97% in assay [7]; 89% in [8]; 93% in [9]; 82% in [10]; 98% in assay [11]; 80% in [12]. Further, the “Percent Control” value in assay [13] was 97%; in [14], 94%; in assay [15], 100%; in [16] it was 100%; in [17], 100%; in assay [18], 50%. Besides, the “Percent Control” value is 92% in assay [19] and 100% in [20].
Regarding `Cl.O=C(Nc1ccc(Oc2ccc3[nH]c(NC(=O)c4ccco4)nc3c2)cc1)Nc1cc(C(F)(F)F)ccc1F` [GW683134A], the “Percent Control” value in assay [1] is 98%; in assay [2], 95%; in [3] it was 95%; in [4], 100%; in assay [5] it was 100%; in [6], 100%. Moreover, the “Percent Control” value in assay [7] is 59%; in assay [8] it was 85%; in assay [9], 79%; in assay [10] it was 100%; in assay [11] it was 100%; in assay [12], 90%. Moreover, the “Percent Control” value in assay [13] is 100%; in [14], 100%; in assay [15], 100%; in [16], 100%; in assay [17], 100%; in assay [18], 95%. Moreover, the “Percent Control” value in assay [19] is recorded as 13%; in assay [20], 96%.
For the molecule `Cc1cc(O)cc(C)c1/C=C/c1cncc(C(N)=O)c1` [GW435821X], the “Percent Control” value in assay [1] is 50%; in assay [2], 100%; in [3] it was 100%; in assay [4] it was 100%; in assay [5], 100%; in assay [6], 100%. The “Percent Control” value in assay [7] was 91%; in [8], 100%; in [9], 100%; in assay [10] it was 100%; in [11] it was 100%; in [12], 100%. Besides, the “Percent Control” value was 100% in assay [13]; 100% in assay [14]; 77% in assay [15]; 100% in [16]; 97% in assay [17]; 100% in assay [18]. The “Percent Control” value in assay [19] and in [20] was 100% in each case.
Consider `COc1cccc(-c2c[nH]c3c(N/N=C/c4ccncc4)ncnc23)c1` [GW814408X], for which the “Percent Control” value in [1] was 92%; in assay [2] it was 77%; in assay [3] it was 50%; in assay [4] it was 95%; in assay [5], 100%; in [6], 97%. Also, the “Percent Control” value was 100% in [7]; 77% in assay [8]; 81% in assay [9]; 84% in [10]; 100% in assay [11]; 100% in assay [12]. Moreover, the “Percent Control” value was 100% in assay [13]; 95% in assay [14]; 44% in assay [15]; 81% in [16]; 53% in assay [17]; 87% in [18]. The “Percent Control” value in [19] is 100%; in assay [20] it was 62%.
With `COc1cc(C=NNc2ncnc3c2cnn3-c2ccccc2)ccc1O` [GW513184X], the “Percent Control” value in assay [1] was 73%; in assay [2], 100%; in assay [3], 81%; in assay [4] it was 100%; in [5], 100%; in assay [6], 100%. In addition, the “Percent Control” value in assay [7] is 100%; in assay [8], 97%; in assay [9], 100%; in assay [10], 100%; in assay [11], 100%; in [12], 100%. In addition, the “Percent Control” value in assay [13] is 100%; in assay [14], 100%; in [15], 64%; in [16], 100%; in [17], 100%; in assay [18], 96%. For the same molecule, the “Percent Control” value in assay [19] was 100%; in assay [20], 66%.
Take `NS(=O)(=O)c1ccc(Nc2ncc(-c3ccccc3)o2)cc1` [GW572399X]: the “Percent Control” value in assay [1] is 100%; in assay [2], 96%; in assay [3] it was 80%; in assay [4], 100%; in assay [5], 100%; in assay [6] it was 100%. For the same molecule, the “Percent Control” value is 78% in assay [7]; 94% in assay [8]; 100% in [9]; 100% in [10]; 100% in [11]; 100% in [12]. For the same molecule, the “Percent Control” value is 100% in [13]; 100% in assay [14]; 94% in assay [15]; 100% in [16]; 100% in [17]; 26% in assay [18]. Moreover, the “Percent Control” value in assay [19] and in [20] was 100% each time.
`Cl.O=C(Nc1ccc(Oc2ccc3[nH]c(NC(=O)c4ccccc4)nc3c2)cc1)Nc1cc(C(F)(F)F)ccc1F` [GW709042A]: the “Percent Control” value in [1] is 73%; in assay [2], 93%; in assay [3], 92%; in [4], 100%; in [5] it was 97%; in assay [6], 100%. For the same molecule, the “Percent Control” value in assay [7] was 95%; in assay [8] it was 100%; in assay [9], 95%; in [10], 100%; in assay [11] it was 100%; in assay [12], 100%. Besides, the “Percent Control” value was 100% in assay [13]; 100% in assay [14]; 93% in assay [15]; 92% in assay [16]; 100% in assay [17]; 100% in [18]. Besides, the “Percent Control” value in assay [19] is listed as 23%; in [20], 100%.

These data come from publication PMC7826789 (International Journal of Molecular Sciences, 2021).
